Experimental data from PubChem BioAssay (Tox21).
“And” between values parts separate entries of the source, which are not always exact repeats. Equal entries are not always repeated. Results filed as inconclusive are left out. The source holds several records for some structures; these can differ, active in one and inactive in another. The source made the active and inactive calls. Unless noted, the call rests on the fitted dose curve; in most records, active means well fitted curve in the direction sought with a large enough effect in the repeat runs; inconclusive means weak or mixed curves; inactive means no such curve, though single readings can be large; an effect the other way counts as inactive or inconclusive.

Columns and labels:
[1] = qHTS assay to identify aromatase inhibitors - cell viability counter screen (AID 743084);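 further: cells stimulated with testosterone during compound exposure; nearly all actives have a fitted effect of over 55% in size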; further: potency means the concentration at half of the fitted maximal effect
[2] = molecular target: Aryl hydrocarbon receptor (Homo sapiens) (UniProt P35869); assay: qHTS assay to identify small molecule that activate the aryl hydrocarbon receptor (AhR) signaling pathway (AID 743085); further: nearly all actives have a fitted effect of over 15% in size; further: potency means the concentration at half of the fitted maximal effect;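 on activation: HG2L7.5c1 human HepG2 liver cells with stably integrated DRE-driven firefly reporter; series mostly up to about 70 µM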
Outline: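 Measured in HG2L7.5c1 cells: CellTiter-Fluor signal (30 min incubation, 37C) for viability, then luciferase luminescence (30 min, room temperature). Compound contact time was 24 h at 37C, following a 5 h pre-incubation.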

[3] = qHTS assay to identify small molecule that activate the aryl hydrocarbon receptor (AhR) signaling pathway - cell viability counter screen (AID 743086); further: nearly all actives have a fitted effect of over 45% in size; further: potency means the concentration at half of the fitted maximal effect;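 on viability change, negative = cytotoxic: HepG2 liver cells carrying the AhR DRE luciferase reporter; series mostly up to about 70 µM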
Outline: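 Cytotoxicity counter screen: CellTiter-Fluor signal (30 min, 37 C) in 4000 HepG2 cells/well carrying the DRE-luciferase reporter, following 24 h compound exposure at 37 C.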

[4] = molecular target: Peroxisome proliferator-activated receptor gamma (Homo sapiens) (UniProt P37231); assay: qHTS assay to identify small molecule agonists of the peroxisome proliferator-activated receptor gamma (PPARg) signaling pathway (AID 743094; active means well fitted activation curve with a large enough effect in the signal ratio in the repeat runs, not every such curve was filed as active; the % refers to the signal ratio)
Outline: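 Cell-based bla reporter, HEK293H background, PPARg-driven UAS. Pre-incubation 5 h, 37C, 5% CO2. Compound 17 h, 37C. Substrate 1 h RT; fluorescence.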

[5] = qHTS assay to identify small molecule antagonists of the peroxisome proliferator-activated receptor gamma (PPARg) signaling pathway - cell viability counter screen (AID 743194); further: nearly all actives have a fitted effect of over 55% in size
Outline: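 Viability was measured as CellTiter-Glo luminescence in GeneBLAzer PPARg UAS-bla HEK293H cells. These cells had been exposed 17 h at 37 C to compounds together with rosiglitazone at 50 nM final, with the beta-lactamase readout taken in the same wells.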

[6] = qHTS assay for small molecule agonists of the antioxidant response element (ARE) signaling pathway (AID 743202; active means well fitted activation curve with a large enough effect in the signal ratio in the repeat runs, not every such curve was filed as active; the % refers to the signal ratio; further: potency means the concentration at half of the fitted maximal effect)
Outline: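 After 16 hours of compound treatment at 37 C, HepG2 cells with a stably integrated ARE-driven beta-lactamase reporter were loaded 2 hours at room temperature with LiveBLAzer B/G FRET substrate and fluorescence intensity measured.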

[7] = qHTS assay for small molecule agonists of the antioxidant response element (ARE) signaling pathway - cell viability counter screen (AID 743203; calls by dose curve; further: nearly all actives have a fitted effect of over 55% in size; further: potency means the concentration at half of the fitted maximal effect)
Outline: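 Measured in the same wells as the beta-lactamase ARE reporter, this read-out is CellTiter-Glo luminescence from HepG2 ARE-bla cells given compounds for 16 hrs.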

[8] = qHTS assay for small molecule activators of the heat shock response signaling pathway - cell viability counter screen (AID 743209); further: nearly all actives have a fitted effect of over 50% in size; further: potency means the concentration at half of the fitted maximal effect
Outline: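 Same-well multiplex: after 2.5 h room-temperature incubation with LiveBLAzer B/G substrate and fluorescence reading, CellTiter-Glo reagent was added to HSE-bla HeLa cells that had received compound for 5 h at 37 C; luminescence read after 30 min.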

[9] = qHTS assay for small molecule activators of the heat shock response signaling pathway (AID 743210; active means well fitted activation curve with a large enough effect in the signal ratio in the repeat runs, with a control signal flat, not every such curve was filed as active; the % refers to the signal ratio; further: series mostly up to about 63 µM)
Outline: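 Compound exposure lasted 5 h at 37 C in HeLa cells carrying a heat-shock-element-driven beta-lactamase reporter. Read-out: fluorescence intensity after 2.5 h room-temperature loading with LiveBLAzer B/G FRET substrate.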

[10] = molecular target: Peroxisome proliferator-activated receptor gamma (Homo sapiens) (UniProt P37231); assay: qHTS assay to identify small molecule antagonists of the peroxisome proliferator-activated receptor gamma (PPARg) signaling pathway (AID 743191; calls by dose curve; further: series mostly up to about 63 µM; nearly all actives have a fitted effect of over 30% in size)
Outline: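 Beta-lactamase reporter under UAS control in HEK293H PPARg-bla cells; compound treatment 17 h at 37C. Read-out: fluorescence intensity after 1 h room-temperature incubation with LiveBLAzer B/G FRET substrate.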
On the % scale 0 is the no-effect control and ±100 the full control effect.

Chain of Aryl hydrocarbon receptor (Homo sapiens) (P35869 whole entry, looked up): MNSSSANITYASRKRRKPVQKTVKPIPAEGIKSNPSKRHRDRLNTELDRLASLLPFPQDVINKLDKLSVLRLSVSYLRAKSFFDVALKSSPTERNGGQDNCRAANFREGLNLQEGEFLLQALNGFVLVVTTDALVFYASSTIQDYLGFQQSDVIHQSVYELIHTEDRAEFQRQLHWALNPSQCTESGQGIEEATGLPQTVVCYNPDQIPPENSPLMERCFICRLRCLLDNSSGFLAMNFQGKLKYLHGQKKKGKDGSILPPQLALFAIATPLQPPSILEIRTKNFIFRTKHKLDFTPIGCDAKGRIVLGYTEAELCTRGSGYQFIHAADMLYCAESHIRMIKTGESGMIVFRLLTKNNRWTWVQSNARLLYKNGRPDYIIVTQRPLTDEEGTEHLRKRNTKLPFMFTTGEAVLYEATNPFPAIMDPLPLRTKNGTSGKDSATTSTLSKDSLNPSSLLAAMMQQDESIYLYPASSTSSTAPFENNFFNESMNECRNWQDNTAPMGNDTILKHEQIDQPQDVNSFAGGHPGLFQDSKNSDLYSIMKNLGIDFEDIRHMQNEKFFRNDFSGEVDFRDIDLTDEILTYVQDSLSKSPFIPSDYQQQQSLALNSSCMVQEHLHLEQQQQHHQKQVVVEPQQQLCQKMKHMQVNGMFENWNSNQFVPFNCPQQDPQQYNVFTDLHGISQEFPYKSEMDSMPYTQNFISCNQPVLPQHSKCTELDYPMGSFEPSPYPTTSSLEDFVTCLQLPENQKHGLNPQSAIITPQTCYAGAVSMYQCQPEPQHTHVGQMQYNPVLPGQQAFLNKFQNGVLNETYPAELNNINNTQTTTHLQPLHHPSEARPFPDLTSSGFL
Chain of Peroxisome proliferator-activated receptor gamma (Homo sapiens) (P37231 whole entry, looked up): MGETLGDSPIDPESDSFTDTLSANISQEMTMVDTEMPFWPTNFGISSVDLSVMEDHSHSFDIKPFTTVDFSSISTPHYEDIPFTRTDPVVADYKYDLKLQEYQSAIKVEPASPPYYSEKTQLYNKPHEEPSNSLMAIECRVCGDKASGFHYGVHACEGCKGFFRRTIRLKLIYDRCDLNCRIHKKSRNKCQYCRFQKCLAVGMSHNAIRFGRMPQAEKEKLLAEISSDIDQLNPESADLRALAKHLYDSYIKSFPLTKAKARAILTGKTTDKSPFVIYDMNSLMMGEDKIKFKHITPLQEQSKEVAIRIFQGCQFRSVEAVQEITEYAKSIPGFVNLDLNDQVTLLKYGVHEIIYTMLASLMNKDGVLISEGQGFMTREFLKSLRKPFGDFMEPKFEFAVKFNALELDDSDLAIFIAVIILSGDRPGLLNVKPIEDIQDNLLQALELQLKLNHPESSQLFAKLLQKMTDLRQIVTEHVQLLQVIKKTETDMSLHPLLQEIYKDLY

Nc1ccc(C(=O)O)c(O)c1
inactive: Potency [1] | Potency [2] | Potency [3] | Potency [4] | Potency [5] | Potency [6] | Potency [7] | Potency [8] | Potency [9]

CCOC(=O)NNc1ccc(N(CC)CC(C)O)nn1 (stereo not drawn)
inactive: Potency [1] | Potency [2] | Potency [3] | Potency [4] | Potency [5] | Potency [6] | Potency [7] | Potency [8] | Potency [9]

CC1(C)CCC[C@]2(C)[C@H]3CCO[C@]3(C)CC[C@@H]12
inactive: Potency [1] | Potency [2] | Potency [3] | Potency [4] | Potency [5] | Potency [6] | Potency [7] | Potency [8] | Potency [9]

O=S(=O)(O)c1ccc(N=Nc2c(O)ccc3ccccc23)cc1
active: Potency [1] 17.2 µM | Potency [2] 27.3 µM | Potency [3] 24.3 µM
inactive: Potency [4] | Potency [5] | Potency [9]

CC[N+](CC)(CC)CCOC(=O)C(C1CCCC1)C1CCCC1
inactive: Potency [1] | Potency [2] | Potency [3] | Potency [4] | Potency [7] | Potency [8] | Potency [9]

CCCCCCCCCCCCCC[N+](C)(C)Cc1ccccc1
inactive and 24.7 µM (active): Potency [1]
active: Potency [3] 69.6 µM | Potency [7] 69.6 µM | Potency [8] 44.3 µM and 26.6 µM
inactive: Potency [2] | Potency [4]

CC(=O)Oc1cc2c(s1)CCN(C(C(=O)C1CC1)c1ccccc1F)C2 (stereo not drawn)
inactive: Potency [1] | Potency [2] | Potency [3] | Potency [4] | Potency [6] | Potency [7] | Potency [8] | Potency [9]

CCCCCCCC/C=C\CCCCCCCCN
inactive: Potency [1] | Potency [2] | Potency [3] | Potency [4] | Potency [6] | Potency [8] | Potency [9]

Cc1c(F)c(N2CCNC(C)C2)cc2c1c(=O)c(C(=O)O)cn2C1CC1 (stereo not drawn)
inactive: Potency [1] | Potency [2] | Potency [3] | Potency [4] | Potency [7] | Potency [8] | Potency [9]

O=C(O)c1cc(-c2ccc(F)cc2F)ccc1O
inactive: Potency [1] | Potency [2] | Potency [3] | Potency [5] | Potency [7] | Potency [8] | Potency [9]
active: Potency [6] 13.3 µM

CC(C)(C)NSc1nc2ccccc2s1
inactive: Potency [1] | Potency [3] | Potency [10] | Potency [5] | Potency [7]
active: Potency [2] 27.8 µM | Potency [6] 27.8 µM

COC(=O)Nc1nc2ccc(C(=O)c3ccccc3)cc2[nH]1
inactive: Potency [1] | Potency [3] | Potency [4] | Potency [5] | Potency [8] | Potency [9]
active: Potency [2] 4.52 µM

CC(C)(C)CC(C)(C)c1ccc(Nc2ccc(C(C)(C)CC(C)(C)C)cc2)cc1
inactive: activity change, negative = cytotoxicity [1] 3.33% [at 8.47 µM] | activation [2] -2.79% [at 8.47 µM] | viability change, negative = cytotoxic [3] -11.3% [at 8.47 µM] | activation [4] 0.247% [at 7.08 µM] | activation [6] -4.99% [at 8.36 µM] | viability change, negative = cytotoxic [7] 7.42% [at 8.36 µM] | activity change, negative = cytotoxicity [8] 7.93% [at 5.95 µM] | activation [9] 0.375% [at 5.95 µM]
